# Reference: PMC7826789 (International Journal of Molecular Sciences, 2021)
# Assays:
# [1] = system: CSNK1D
# [2] = system: CLK1
# [3] = system: CLK3
# [4] = system: CLK4
# [5] = system: CSNK1A1
# [6] = system: CSNK1E
# [7] = system: CLK2
# [8] = system: CDKL5
# [9] = system: DRAK1
# [10] = system: DYRK1A
# [11] = system: DYRK1B
# [12] = system: DYRK2
# [13] = system: CHEK2
# [14] = system: DDR1
smiles,measurement,setting,value
Cc1nccc(-c2c(-c3ccc(F)cc3)ncn2CCCN2CCOCC2)n1 [SB-282975],Kinases covered,[1],CSNK1D
CC(C)C(=O)N[C@@H]1CCN(C(=O)Nc2nc3c(s2)-c2nc(-c4ccccc4Cl)ncc2CC3)C1 [BI00047804],Kinases covered,[2],CLK1
same,Kinases covered,[3],CLK3
same,Kinases covered,[4],CLK4
Nc1nccc(-c2c(-c3ccc(F)cc3)ncn2C2CCN(Cc3ccccc3)CC2)n1 [SB-219980],Kinases covered,[5],CSNK1A1
same,Kinases covered,[1],CSNK1D
same,Kinases covered,[6],CSNK1E
COc1ccc2c(-c3ccnc(Nc4cccc(OC(F)(F)F)c4)n3)cnn2n1 [GW810372X],Kinases covered,[7],CLK2
CCOc1ccc2c(-c3ccnc(Nc4cc(OC)cc(C(F)(F)F)c4)n3)cnn2n1 [GW807982X],Kinases covered,[2],CLK1
same,Kinases covered,[7],CLK2
Cc1cc(NC(=O)c2cccc(NC(=O)/C=C/CN(C)C)c2)ccc1Nc1nccc(-c2cccnc2)n1 [JNK-IN-7],Kinases covered,[8],CDKL5
same,Kinases covered,[9],DRAK1
CCOc1ccc2c(-c3ccnc(Nc4cccc(C(F)(F)F)c4)n3)cnn2n1 [GW811761X],Kinases covered,[2],CLK1
same,Kinases covered,[7],CLK2
CCC(NN(C)C)=C1C(=O)Nc2ccc(C(C)=O)cc21 [BI00036838],Kinases covered,[8],CDKL5
same,Kinases covered,[10],DYRK1A
same,Kinases covered,[11],DYRK1B
same,Kinases covered,[12],DYRK2
Fc1ccc(-c2nn3ccccc3c2-c2ccncc2)cc1 [GW434756X],Kinases covered,[5],CSNK1A1
CCCNC(=O)c1ccc(Nc2ncc(C(F)(F)F)c(Nc3ccccc3C(C)=O)n2)c(Br)c1 [BI00801818],Kinases covered,[2],CLK1
same,Kinases covered,[4],CLK4
same,Kinases covered,[10],DYRK1A
FC1=CC(C3=NC2=CC(OC)=C(OC)C=C2C(N[C@H]4[C@H]([C@](C)(O)C)CNC4)=N3)=C(O)C=C1.Cl.Cl [CCT241533],Kinases covered,[13],CHEK2
CCN1CCN(Cc2ccc(C(=O)Nc3ccc(C)c(Oc4ccc5c(c4)CC(=O)N5)c3)cc2C(F)(F)F)CC1.Cl.Cl [DDR1-IN-1],Kinases covered,[14],DDR1
